Experimental data taken from PubChem BioAssay.
The source made the active and inactive calls.

Test: A549 lung cancer cell viability effects, profiling panel, resazurin fluorescence, 24 h, PK04 Diversity Set (AID 1171); further: test concentration not given here
Conditions: higher = more signal, called active from +8 up or from −8 down

Compound	z-score
COc1ccc([Si](C)(C)[C@H]2[C@H](CCn3cc(CCO)nn3)O[C@@]3(C(=O)N(Cc4cccc(N5C(=O)c6cccc7cccc5c67)c4)c4ccccc43)[C@@H]2C)cc1	-3.05 (inactive)
COC(=O)[C@@]1(Cc2ccc(F)cc2)[C@H]2c3cc(C(=O)N4CCCC4)n(Cc4ccccc4)c3C[C@H]2CN1C(=O)c1ccccc1	0.0314 (inactive)
CCC[C@@H]1C[C@@]1(CCC)[C@@H](NC(=O)c1ccco1)c1ccc(Cl)cc1	-1.91 (inactive)
C[C@@]1([C@@H](NC(=O)c2cccs2)c2ccc(-c3ccccc3)cc2)C[C@H]1C1CCCCC1	2.26 (inactive)
O=C1O[C@H](c2ccccc2)[C@H](c2ccccc2)N2[C@H]1[C@@H](C(=O)N1CCN(c3ncccn3)CC1)[C@]1(C(=O)Nc3ccc(C#CCCO)cc31)[C@H]2c1ccccc1OCCO	1.92 (inactive)
C=C(COC)C(=O)CC[C@H](OC(=O)c1ccccc1-c1ccccc1C(=O)O)c1ccc(CO)o1	-0.256 (inactive)
COCC(=C=CC[C@@H](O)c1ccccc1OCCO)C[C@@H](O)c1ccccn1	-0.709 (inactive)
COC(=O)C(CC#Cc1ccc2c(c1)[C@]1(C(=O)N2)[C@H](c2ccc(OCCO)cc2)N2[C@H](c3ccccc3)[C@H](c3ccccc3)OC(=O)[C@H]2[C@@H]1C(=O)O)C(=O)OC	0.179 (inactive)
COCCCNC(=O)[C@]1(Cc2ccccc2CN=[N+]=[N-])N=C(c2ccc(OCCCO)cc2)O[C@@H]1c1ccccc1CN=[N+]=[N-]	-0.241 (inactive)
C=C(C(=O)CC[C@H](OC(=O)c1cccnc1)c1ccc(OCCO)cc1)C(C)C	-0.569 (inactive)
CC(C)CNC(=O)[C@@]1(C)c2ccccc2C(=O)N(Cc2ccccc2)[C@H]1c1ccc(CO)cc1	0.407 (inactive)
CC(C)(C)OC(=O)CC[C@]1(C(=O)O)COC(c2ccc(OCCCO)cc2)=N1	-0.135 (inactive)
COc1ccc([Si](C)(C)[C@@H]2[C@@H](CC(=O)N(CCO)Cc3ccccc3)O[C@]3(C(=O)N(Cc4ccc(N5CCOC5=O)cc4)c4ccccc43)[C@H]2C)cc1	-1.61 (inactive)
CCCCC=C[C@@H](NC(=O)CCc1ccccc1)c1ccccc1	-1.3 (inactive)
C=C(/C(=C/C[C@@H](OC(=O)c1ccncc1)c1ccccc1OCCO)c1cnc2ccccc2c1)C(C)C	-1.15 (inactive)
C=C(CCCC)/C(=C/C[C@@H](OC(=O)c1ccncc1)c1ccccc1OCCO)c1cc(C(=O)OC)ccc1OC	0.17 (inactive)
CC(C)N1C(=O)c2ccccc2[C@](C)(C(=O)O)[C@@H]1c1ccc(CO)cc1	0.069 (inactive)
COC(=O)[C@@]1(Cc2ccc(OC)cc2)[C@H]2c3cc(C(=O)N(C)C)n(Cc4cc(C)n(C)n4)c3C[C@H]2CN1C(=O)c1ccccc1	-1.9 (inactive)
